Measurements: PMC5540273 (PLoS ONE, 2017)
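Also: KINOMEscan kinase panel screen.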

Each compound was assayed on T1, BIKE. Conditions: concentration: 1 μM, replicates: in singlicate; n = 1.
T1 construct: gene BMP2K
`COc1cccc2c(-c3ccncc3)c(-c3ccc(F)cc3)nn12` [GW468513] was tested, and the “%Inh” value was 26%. For `COc1cccc(NC(=O)NCCNc2ccnc(Nc3ccc(F)cc3)n2)c1` [GSK1379879], the “%Inh” value was 14%. `Cn1cc(-c2ccc3c(c2)CCN3C(=O)Cc2cc(F)cc(F)c2F)c2c(N)ncnc21` [GSK2634140] was tested, and the “%Inh” value was 33%. `CN(C)CCOc1ccc(-c2cc(-c3ccc(Cl)c(O)c3)c(-c3ccncc3)[nH]2)cc1.Cl.Cl` [SB-684387] was tested, and the “%Inh” value was 0%.

These compounds were tested on BLK. Conditions: concentration: 1 μM, replicates: in singlicate; n = 1.
For `COc1cc(Nc2nccc(N3CCC(NS(=O)(=O)c4ccc(NC(C)=O)cc4)CC3)n2)cc(OC)c1OC` [GSK1379825], the “%Inh” value was 50%. For `Cc1cc(-c2ccnc(Nc3cccc(C#N)c3)n2)cc(C)c1O` [GSK1440913], the “%Inh” value was 0%. For `Cc1ccc(C)c(NC(=O)Nc2ccc(C)c(-c3ccc(C(=O)Nc4ccncc4)cc3)c2)c1` [GSK1398473], the “%Inh” value was 0%. In the case of `CN(C)CCNS(=O)(=O)c1ccc(-c2ccnc3[nH]ccc23)cc1` [GSK977620], the “%Inh” value is reported as 6%. For `O=C(Nc1n[nH]c2nc(-c3cccc(O)c3)ccc12)C1CC1` [SB-711805], the “%Inh” value was 0%. `COc1cccc(C2=C(Nc3cccc(O)c3)C(=O)NC2=O)c1` [SB-390771] was tested, and the “%Inh” value was 0%. `CSc1ccc(NC2=C(c3ccc(Cl)cc3)C(=O)NC2=O)cc1` [SB-317658] was tested, and the “%Inh” value was 0%. With `Cc1ccc(O)cc1Nc1ccnc2cc(-c3ccc(CN4CCCCC4)o3)ccc12` [GW557777] the “%Inh” value was 99.7%. For `Fc1cc(Cl)ccc1Nc1ccnc2cc(-c3ccc(CN4CCOCC4)o3)ccc12` [GW560109], the “%Inh” value was 94.4%. For `COC(=O)Nc1nc2ccc(Oc3ccc(NC(=O)Nc4cc(C(F)(F)F)ccc4F)cc3)cc2[nH]1.Cl` [GW654607], the “%Inh” value was 67%. For `CN(c1ccc(NC(=O)N2CCN(CCCN3CCOCC3)CC2)cc1)c1ccnc(Nc2ccc(CS(C)(=O)=O)cc2)n1.Cl` [GW830899], the “%Inh” value was 0%. In the case of `CCn1c(-c2nonc2N)nc2c(-c3ccccc3)ncc(OCCCN)c21.O=C(O)C(F)(F)F.O=C(O)C(F)(F)F` [GSK260205], the “%Inh” value is reported as 20%. `COc1cc(Nc2nccc(N3CCC(NC(=O)Nc4ccc5c(c4)OCO5)C3)n2)cc(OC)c1OC` (centres unmarked) [GSK1379766] was tested, and the “%Inh” value was 0%. For `Cc1ccc(NC(=O)c2ccnc(N3CCCCC3)c2)cc1-c1ccc(C(=O)NCC2CC2)cc1` [GW775610], the “%Inh” value was 10%. `COC(=O)Nc1nc2ccc(Oc3ccc(CC(=O)Nc4cc(C(F)(F)F)ccc4F)cc3)cc2[nH]1` [GW680903] was tested, and the “%Inh” value was 32%. For `COc1ccc(NC(=O)c2ccoc2)cc1-c1ccc(C(=O)NCC2CC2)cc1` [GW810437], the “%Inh” value was 21%. `Cc1cccc(Nc2nc(NCCN)ncc2C(N)=O)c1` [GSK1292139] was tested, and the “%Inh” value was 1%. `Cl.N#CCc1ccc(Nc2nccc(Nc3ccc(Oc4ccccc4)cc3)n2)cc1` [GW639905] was tested, and the “%Inh” value was 94.1%. For `Fc1cc(Cl)ccc1Nc1ccnc2cc(-c3ccc(CN4CCSCC4)o3)ccc12` [GW560106], the “%Inh” value was 97.7%. For `NCCC(NC(=O)c1cc(Br)c(-c2ccnc3[nH]ccc23)s1)c1ccccc1.O=C(O)C(F)(F)F.O=C(O)C(F)(F)F` (centres unmarked) [GSK1307810], the “%Inh” value was 0%. With `O=C(O)C(F)(F)F.O=c1[nH]ccc2nc(N[C@@H]3CCNC3)nc(Nc3ccc4c(c3)S(=O)(=O)CC4)c12` [GSK2181306] the “%Inh” value was 28%. For `Cc1ccccc1CC(=O)N1CCc2cc(-c3cn(C)c4ncnc(N)c34)ccc21` [GSK2603346], the “%Inh” value was 49%. `CCNC(=O)/C=C/c1n[nH]c2cc(Sc3ccccc3C(=O)NC)ccc12` was tested, and the “%Inh” value was 7%. `Nc1ncc(-c2ccc3nccc(-c4ccncc4)c3c2)cc1S(=O)(=O)N1CCCCC1` [GSK1693850] was tested, and the “%Inh” value was 0%. In the case of `CS(=O)(=O)c1cccc(CNc2nc(Nc3ccc4c(c3)CCC(=O)N4)ncc2C(F)(F)F)c1`, the “%Inh” value is reported as 0%. `COc1ccc(C)c(Nc2ccnc(Nc3ccc(-c4cnc[nH]4)cc3)n2)c1.Cl` [GW784041] was tested, and the “%Inh” value was 59%. In the case of `O=C(O)C(F)(F)F.O=c1[nH]ccc2nc(N[C@@H]3CCNC3)nc(Nc3cc(Cl)cc(Cl)c3)c12` [GSK2188764], the “%Inh” value is reported as 0%. In the case of `Cl.Cl.NC(CNC(=O)c1cc(Br)c(-c2ccnc3[nH]ccc23)s1)c1ccccc1` (centres unmarked) [GSK1322949], the “%Inh” value is reported as 44%. With `COC(=O)Nc1nc2cc(Oc3ccc(NC(=O)Nc4cccc(SC)c4)cc3)ccc2[nH]1.Cl` [GW697999] the “%Inh” value was 65%. With `CCOc1nccc(-c2c(-c3ccc(F)cc3)ncn2C2CCNCC2)n1` [SB-249175] the “%Inh” value was 0%. With `Cl.Cl.NCC(NC(=O)c1cc(-c2cccnc2)c(-c2ccnc3[nH]ccc23)s1)c1ccccc1` (centres unmarked) [GSK1323434] the “%Inh” value was 40%. For `Nc1ncnc2scc(-c3ccc(NC(=O)Cc4cc(F)ccc4F)cc3)c12.O=C(O)C(F)(F)F` [SB-731254-M], the “%Inh” value was 36%. `Cn1cc(-c2ccc3c(c2)CCN3C(=O)Cc2cc(F)cc(C(F)(F)F)c2)c2c(N)ncnc21` [GSK2635225] was tested, and the “%Inh” value was 40%. In the case of `COc1cccc2c(-c3ccncc3)c(-c3ccc(F)cc3)nn12` [GW468513], the “%Inh” value is reported as 49%. For `COc1cccc(NC(=O)NCCNc2ccnc(Nc3ccc(F)cc3)n2)c1` [GSK1379879], the “%Inh” value was 18%. With `Cn1cc(-c2ccc3c(c2)CCN3C(=O)Cc2cc(F)cc(F)c2F)c2c(N)ncnc21` [GSK2634140] the “%Inh” value was 72%. In the case of `CN(C)CCOc1ccc(-c2cc(-c3ccc(Cl)c(O)c3)c(-c3ccncc3)[nH]2)cc1.Cl.Cl` [SB-684387], the “%Inh” value is reported as 64%.
